The text below walks through data of PubChem BioAssay (EPA / NIEHS).

What is called AC50 is the midpoint of the concentration-response curve, whichever way the signal moves.

Structures are written as SMILES. The source made the active and inactive calls. The calls were made as follows: active = hit-call score of the fitted dose curve at least 0.9, where 1 is the maximum; inactive = score below 0.9.

Experiment [1] deals with CCAAT/enhancer-binding protein beta (Homo sapiens) (UniProt P17676). In words: ATG_C_EBP_CIS: Attagene CIS-FACTORIAL HepG2 Assay for human CCAAT/Enhancer Binding Protein (C/EBP) beta (AID 2282927). To be noted: HepG2 Attagene cis-factorial transcription factor reporter; actives raise or lower the signal. The gist of the method: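 Chemical-treated HepG2 cells (24 h) bearing cis-regulated reporter constructs were processed for total RNA, then reverse transcription, PCR amplification, fluorescent primer extension and fragment analysis; gain- and loss-of-signal were fitted against DMSO.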

The nature of experiment [2]: ATG_CMV_CIS: Attagene CIS-FACTORIAL HepG2 Assay for human CMV (Internal Marker) (AID 2282928).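 Also: endpoint acts as a background internal control marker rather than a target.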 The conditions noted are these: HepG2 CMV promoter reporter, transcription factor profiling; actives raise or lower the signal. The procedure, abridged:
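CMV internal-marker background readout in transiently transfected HepG2 cells bearing cis-regulated reporter units. Reporter mRNA is measured 24 h after dosing by RT-PCR and capillary electrophoresis, with bidirectional fitting against DMSO.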

Experiment [3] is described as follows: ATG_DR4_LXR_CIS: Attagene CIS-FACTORIAL HepG2 Assay for human Liver X Receptor (LXR), DR4 submotif (AID 2282929). To be noted: HepG2 Attagene DR4 cis-reporter, mRNA transcription; actives raise or lower the signal. The gist of the method:
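Fluorescence intensity of labelled reporter cDNA fragments, separated by capillary electrophoresis, gives the signal. HepG2 cells bearing cis-regulated reporter constructs were treated 24 h; activity fitted bidirectionally relative to DMSO negative control.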

Experiment [4] concerns the target Aryl hydrocarbon receptor (Homo sapiens) (UniProt P35869). In words: ATG_Ahr_CIS: Attagene CIS-FACTORIAL HepG2 Assay for human Aryl Hydrocarbon Receptor (Ahr) (AID 2282930). To be noted: HepG2 AhR cis-factorial reporter transcription; actives raise or lower the signal. The gist of the method: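 Following 24 h of chemical dosing, transfected HepG2 liver cells with cis-driven reporter units were lysed for RNA; reporter mRNA was quantified via RT-PCR and capillary electrophoresis, and responses fitted bidirectionally from DMSO.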

Experiment [5] can be described thus: ATG_AP_1_CIS: Attagene CIS-FACTORIAL HepG2 Assay for human Activator Protein 1 (AP-1) (AID 2282931). The conditions noted are these: HepG2 Attagene cis-factorial AP-1 reporter mRNA; actives raise or lower the signal. The gist of the method:
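Multiplexed HepG2 reporter assay, 24 h dosing. mRNA induction detected by RT-PCR plus capillary electrophoresis. Activity fitted in both directions against DMSO.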

The nature of experiment [6]: ATG_AP_2_CIS: Attagene CIS-FACTORIAL HepG2 Assay for human Activator Protein 2 (AP-2) (AID 2282932). The conditions noted are these: HepG2 AP-2 cis-reporter, Attagene transcription factor profiling; actives raise or lower the signal. The procedure, abridged: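 HepG2 cells were transiently transfected with multiple cis-promoter reporter transcription units and dosed for 24 h. Reporter mRNA was measured by RT-PCR with capillary electrophoresis fluorescence; bidirectional fits relative to DMSO baseline.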

The nature of experiment [7]: ATG_BRE_CIS: Attagene CIS-FACTORIAL HepG2 Assay for human Bone Morphogenetic Protein (BMP) Response Element (BRE) (AID 2282933). To be noted: HepG2 BMP response element reporter, Attagene transcription factor profiling; actives raise or lower the signal. The procedure, abridged:
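Fluorescence-labelled reporter cDNA fragments, separated by capillary electrophoresis, gave the signal for this component of a 52-readout multiplex. HepG2 cells were transfected, exposed to chemicals for 24 h, and compared with DMSO using bidirectional fitting.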

Experiment [8] concerns the target Retinoic acid receptor alpha (Homo sapiens) (UniProt P10276). Nature of the experiment: ATG_DR5_RAR_CIS: Attagene CIS-FACTORIAL HepG2 Assay for human Retinoic Acid Receptor Alpha (RARE), DR5 submotif (AID 2282934).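 As to AC50: reporter responds to endogenous RAR alpha beta and gamma in HepG2 not RARA alone.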 The conditions noted are these: HepG2 Attagene cis-factorial RARE DR5 reporter, mRNA; actives raise or lower the signal. The procedure, abridged: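 Transfected HepG2 reporter cells are exposed to chemicals for 24 h. Then RNA is extracted and the DR5 element reporter transcript is measured by RT-PCR and capillary electrophoresis, with bidirectional curve fitting relative to DMSO.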

Experiment [9] can be described thus: ATG_CRE_CIS: Attagene CIS-FACTORIAL HepG2 Assay for human cAMP Responsive Element (CRE) binding protein 3 (AID 2282926). To be noted: HepG2 CRE cis-reporter, Attagene multiplexed mRNA; actives raise or lower the signal. The gist of the method:
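Multiplexed transcription-unit reporters transfected into HepG2; 24 h dosing; RT-PCR/capillary electrophoresis fluorescence read-out; bidirectional fit vs DMSO.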

Retinoic acid receptor alpha (Homo sapiens), sequence (P10276 whole entry, looked up): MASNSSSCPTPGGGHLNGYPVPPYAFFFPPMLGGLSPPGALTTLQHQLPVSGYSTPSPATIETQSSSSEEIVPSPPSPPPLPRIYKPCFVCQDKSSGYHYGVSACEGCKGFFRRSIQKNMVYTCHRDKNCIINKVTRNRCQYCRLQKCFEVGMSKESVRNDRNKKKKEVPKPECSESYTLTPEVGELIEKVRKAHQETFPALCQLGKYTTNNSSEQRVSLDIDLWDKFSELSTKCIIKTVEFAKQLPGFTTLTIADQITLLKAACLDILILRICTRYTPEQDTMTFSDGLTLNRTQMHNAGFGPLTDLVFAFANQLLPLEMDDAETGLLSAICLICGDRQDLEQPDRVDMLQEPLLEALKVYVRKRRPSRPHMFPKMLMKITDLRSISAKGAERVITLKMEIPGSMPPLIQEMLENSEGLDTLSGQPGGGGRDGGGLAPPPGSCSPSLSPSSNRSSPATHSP
Aryl hydrocarbon receptor (Homo sapiens), sequence (P35869 whole entry, looked up): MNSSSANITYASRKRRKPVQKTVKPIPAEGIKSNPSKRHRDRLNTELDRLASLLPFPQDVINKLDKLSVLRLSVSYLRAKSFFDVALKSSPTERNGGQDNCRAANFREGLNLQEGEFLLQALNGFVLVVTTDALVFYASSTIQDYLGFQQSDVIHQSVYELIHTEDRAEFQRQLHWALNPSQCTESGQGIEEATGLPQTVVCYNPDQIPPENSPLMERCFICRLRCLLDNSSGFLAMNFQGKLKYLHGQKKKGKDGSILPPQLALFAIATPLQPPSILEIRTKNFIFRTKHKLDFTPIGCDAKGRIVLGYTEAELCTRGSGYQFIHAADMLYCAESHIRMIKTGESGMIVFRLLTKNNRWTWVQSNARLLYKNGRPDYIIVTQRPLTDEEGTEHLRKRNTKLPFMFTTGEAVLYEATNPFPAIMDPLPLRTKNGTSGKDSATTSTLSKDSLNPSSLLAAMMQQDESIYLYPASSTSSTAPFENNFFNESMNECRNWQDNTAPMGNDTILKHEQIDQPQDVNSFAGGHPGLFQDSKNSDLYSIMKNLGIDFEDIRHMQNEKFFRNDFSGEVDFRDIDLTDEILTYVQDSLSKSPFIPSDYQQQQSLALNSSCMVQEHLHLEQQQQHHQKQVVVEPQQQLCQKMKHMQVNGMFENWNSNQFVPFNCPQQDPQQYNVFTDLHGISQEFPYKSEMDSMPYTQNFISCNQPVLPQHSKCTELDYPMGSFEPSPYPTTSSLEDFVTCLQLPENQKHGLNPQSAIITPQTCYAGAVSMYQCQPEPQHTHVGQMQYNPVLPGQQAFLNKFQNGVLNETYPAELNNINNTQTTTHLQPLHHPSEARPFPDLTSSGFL
CCAAT/enhancer-binding protein beta (Homo sapiens), sequence (P17676 whole entry, looked up, the tested form may be a part): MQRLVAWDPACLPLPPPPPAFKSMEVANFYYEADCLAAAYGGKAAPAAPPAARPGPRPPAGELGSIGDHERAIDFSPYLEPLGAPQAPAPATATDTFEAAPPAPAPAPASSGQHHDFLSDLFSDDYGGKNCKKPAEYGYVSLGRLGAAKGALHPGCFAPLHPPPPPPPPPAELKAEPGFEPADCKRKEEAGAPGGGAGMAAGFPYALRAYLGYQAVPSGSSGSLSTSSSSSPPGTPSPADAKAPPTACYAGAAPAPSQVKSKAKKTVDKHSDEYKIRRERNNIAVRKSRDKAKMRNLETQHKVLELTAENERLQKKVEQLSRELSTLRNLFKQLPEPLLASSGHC

Turning to `O=C1C2CC=CCC2C(=O)N1SC(Cl)(Cl)Cl` (stereo not drawn), the result in experiment [1], in [2], in [3], in experiment [4], in experiment [5] and in experiment [6] was inactive. In addition, the compound was classed as inactive in [7] and in [8].
For `CC(C)Oc1cccc(NC(=O)c2ccccc2C(F)(F)F)c1`, the half-maximal activity concentration (AC50) in experiment [9] was 13.6 µM (active); in [1], 5.21 µM (active); in experiment [2], 41.8 µM (active); in experiment [4], 22.2 µM (active); in experiment [7] it was 9.92 µM (active); in experiment [8], 9.42 µM (active). In addition, the compound was called inactive in experiment [3], in experiment [5] and in [6].
As to `OC(c1ccc(Cl)cc1)(c1ccc(Cl)cc1)C(Cl)(Cl)Cl`, the outcome in experiment [1], in [2], in experiment [3], in experiment [5], in [6] and in experiment [7] was inactive. Besides, the outcome in experiment [8] was inactive.
With `CN=C=S`, the AC50 in experiment [9] is 13.7 µM (active); in [1], 15.4 µM (active); in [5], 13.5 µM (active); in [7], 16.5 µM (active). In addition, the result in [2], in experiment [3], in experiment [4], in [6] and in experiment [8] was inactive.
Take `CNC(=O)Oc1cccc2ccccc12`: the AC50 is 50 µM (active) in [2], 6.71 µM (active) in experiment [4] and 23.6 µM (active) in experiment [7]. The outcome in experiment [3], in experiment [5], in [6] and in experiment [8] was inactive.
In the case of `COC(=O)NC(=S)Nc1ccccc1NC(=S)NC(=O)OC`, the compound was called inactive in experiment [2], in experiment [3], in [5] and in [6]. Also, the AC50 in experiment [4] is 73.9 µM (active); in experiment [7] it was 26.3 µM (active).
Take `COP(=S)(OC)SCn1nnc2ccccc2c1=O`: the AC50 in [9] was 18.8 µM (active); in experiment [5], 76.6 µM (active); in experiment [7] it was 13.3 µM (active). In addition, the compound was called inactive in experiment [2], in experiment [3], in experiment [4], in experiment [6] and in [8].
Consider `CCN(CC)c1nc(C)cc(OP(=S)(OC)OC)n1`, for which the values for the AC50 in [9], in experiment [3] and in experiment [4] were 21.9 µM (active), 50 µM (active) and 30.7 µM (active), respectively. The result in experiment [1], in experiment [2], in experiment [5], in [6], in [7] and in [8] was inactive.
Consider `CCSC(=O)N1CCCCCC1`, for which the outcome in experiment [1], in experiment [2], in experiment [3], in experiment [4], in [5] and in [6] was inactive. Also, the compound was called inactive in experiment [7] and in experiment [8].
Turning to `CO/N=C(/C1=NOCCO1)c1ccccc1Oc1ncnc(Oc2ccccc2Cl)c1F`, the call in experiment [2], in experiment [3] and in [6] was inactive. The AC50 in experiment [5] was 0.481 µM (active); in [7], 0.918 µM (active).
For `C=C(C)CN(CC)c1c([N+](=O)[O-])cc(C(F)(F)F)cc1[N+](=O)[O-]`, the outcome in [1], in experiment [2], in [4], in experiment [5], in experiment [6] and in experiment [7] was inactive. For the same compound, the AC50 in experiment [3] is 50 µM (active); in experiment [8] it was 18.4 µM (active).
In the case of `Cc1cnc(C2=NC(C)(C(C)C)C(=O)N2)c(C(=O)O)c1` (stereo not drawn), the compound was classed as inactive in experiment [9], in experiment [2], in [3], in [4], in experiment [5] and in [6]. For the same compound, the compound was classed as inactive in experiment [7]. The AC50 in [8] was 35.4 µM (active).
Consider `Cc1cc(C)nc(Nc2ccccc2)n1`, for which the compound was called inactive in experiment [2], in [3], in [4], in [6] and in experiment [8]. For the same compound, the AC50 in experiment [5] is 30.4 µM (active); in experiment [7], 27 µM (active).
On to `N#CN=C1SCCN1Cc1ccc(Cl)nc1`, for which the outcome in experiment [1], in experiment [2], in experiment [3], in [4], in experiment [5] and in experiment [6] was inactive. The outcome in experiment [7] and in experiment [8] was inactive.
For the compound `CC(C)C1(C)N=C(c2ncccc2C(=O)O)NC1=O` (stereo not drawn), the result in [2], in experiment [3], in experiment [4], in experiment [5], in experiment [6] and in experiment [7] was inactive.
Take `CCOP(=S)(OCC)Oc1nc(Cl)n(C(C)C)n1`: the result in experiment [9], in [2], in experiment [4], in [5], in experiment [6] and in experiment [7] was inactive. Besides, the compound was classed as inactive in experiment [8]. In addition, the AC50 in experiment [3] is 6.85 µM (active).
As for `CC1(C)CCC(=Cc2ccc(Cl)cc2)C1(O)Cn1cncn1` (stereo not drawn), the result in [2], in experiment [3], in experiment [4], in [5], in [6] and in experiment [7] was inactive. For the same compound, the AC50 in experiment [8] is 18.8 µM (active).
For the compound `CC(C)NC(=O)N1CC(=O)N(c2cc(Cl)cc(Cl)c2)C1=O`, the result in experiment [1], in experiment [2], in [3], in [5], in experiment [6] and in experiment [7] was inactive. Also, in experiment [4], the AC50 is 4.87 µM (active).
Regarding `COCC(=O)N(c1c(C)cccc1C)C(C)C(=O)OC` (stereo not drawn), the outcome in experiment [9], in [2], in experiment [3], in experiment [5], in experiment [6] and in experiment [8] was inactive. Moreover, the AC50 is 81.7 µM (active) in [4] and 50 µM (active) in experiment [7].
